Data reported in PubChem BioAssay (NCI).
The panel holds about 83,000 compounds, 20% with a hit somewhere; the sample as a whole holds those more often.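 Plates (96-well) were seeded with cells, treated with compound at one concentration, and incubated for 48 hours before percent growth was determined.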 Calls of active or inactive are those of the source. How the source made its calls: active means growth percent below 10; inactive means the rest.

Tests used:
Experiment in all cases: NCI-60 one-dose screen, 48 h (100 = growth as untreated, 0 = no growth, -100 = all killed)
Conditions in all cases: 10 µM unless noted
[1] = tested on: HCT-15 colon
[2] = tested on: HT29 colon
[3] = tested on: SNB-75 CNS
[4] = tested on: SNB-19 CNS
[5] = tested on: U251 CNS
[6] = tested on: PC-3 prostate
[7] = tested on: SK-MEL-5 melanoma
[8] = tested on: UACC-62 melanoma
[9] = tested on: LOX IMVI melanoma
[10] = tested on: SK-MEL-28 melanoma
[11] = tested on: SK-MEL-2 melanoma
[12] = tested on: EKVX NSCLC
[13] = tested on: SN12C renal
[14] = tested on: UO-31 renal
[15] = tested on: TK-10 renal
[16] = tested on: ACHN renal
[17] = tested on: A498 renal
[18] = tested on: CCRF-CEM leukemia
[19] = tested on: MOLT-4 leukemia

Measured: growth

COc1ccc(/C=N/C2=NNC(C)(c3ccccc3O)N2C(Cc2c[nH]c3ccccc23)C(=O)O)cc1 (configuration not stated)
active: [2] 5.86% | [7] -78.3%
inactive: [1] 39.7% | [3] 32.5% | [4] 27.8% | [5] 21% | [6] 23.8% | [8] 17.7% | [9] 19.2% | [10] 33.5% | [11] 20.2% | [12] 27.5% | [13] 34.4% | [14] 32.1% | [15] 70.4% | [16] 46.5% | [17] 46.5% | [18] 19.7% | [19] 14.4%

CCNC(=O)Oc1ccc(/C(=C(/CC)Cc2ccccc2)c2ccc(OCCN3CCOCC3)cc2)cc1
inactive: [1] 39.4% | [2] 28.6% | [3] 70.2% | [4] 76.7% | [5] 52.8% | [6] 20.2% | [7] 39.5% | [8] 73.2% | [9] 50.4% | [10] 80.6% | [11] 66.2% | [12] 38.6% | [13] 67.7% | [14] 23% | [15] 76.2% | [16] 59.8% | [17] 76.9% | [18] 61.7% | [19] 10.1%

CC1(C)N=C(N)N=C(N)N1c1cccc(CCCCc2ccccc2)c1
active: [2] -5.08% | [3] -5.66% | [6] -30% | [7] -96.7% | [8] -9.07% | [11] 7.3% | [12] 7.11% | [13] 9.06% | [18] 7.35% | [19] -35.9%
inactive: [1] 37.1% | [4] 17.2% | [5] 11.5% | [9] 13.2% | [10] 42.6% | [14] 27.2% | [15] 17.9% | [16] 33% | [17] 61.7%

CN1CCN(Cn2nc(-c3cc(F)c(Cl)cc3Cl)n(/N=C/c3ccc(N(C)C)cc3)c2=S)CC1
inactive: [1] 100% | [2] 99.5% | [3] 78.7% | [4] 71.5% | [5] 95.2% | [6] 76.2% | [7] 79.7% | [8] 79.4% | [9] 79.9% | [10] 82.1% | [11] 90.2% | [12] 87.1% | [13] 102% | [14] 55.5% | [15] 90.2% | [16] 92.7% | [17] 78.8% | [18] 83.5% | [19] 99.1%

O=C(Nc1ccccc1Cl)c1c[nH]c(=O)c(-c2ccc(N3CCCOC4(CC4)C3)cc2)c1
active: [7] 8.08%
inactive: [1] 78.8% | [2] 70.5% | [3] 73% | [4] 72.4% | [5] 75.9% | [6] 57.5% | [8] 63.5% | [9] 46.7% | [10] 78.4% | [11] 70.1% | [12] 37.6% | [13] 74.9% | [14] 65.7% | [15] 52.4% | [16] 72.2% | [17] 47.9% | [18] 48.3% | [19] 48.1%

Cc1cc2nc(-c3c(N)ncc(C#N)c3-c3ccc(Cl)cc3)[nH]c2cc1C
inactive: [1] 67.2% | [2] 29.8% | [3] 56.6% | [4] 84.7% | [5] 18% | [6] 53.5% | [7] 71.9% | [8] 57.8% | [9] 51.7% | [10] 57.6% | [11] 59.9% | [12] 63.7% | [13] 76.5% | [14] 77.8% | [15] 41.5% | [16] 67.7% | [17] 44.1% | [18] 54.5% | [19] 73.3%

COc1ccccc1S(=O)(=O)Nc1ccc2c3c(cc(-c4cnn(C)c4)nc13)C(=O)N2C
inactive: [1] 27.6% | [2] 18% | [3] 26.6% | [4] 50% | [5] 52% | [6] 42.1% | [7] 29.5% | [8] 18.2% | [9] 10.4% | [10] 63.1% | [11] 46.9% | [12] 40.2% | [13] 52.2% | [14] 23.7% | [15] 13% | [16] 37.5% | [17] 26.8% | [18] 55.5% | [19] 44.7%

COc1ccc(-c2c(C#N)cnc(N)c2-c2nc3cc(C)c(C)cc3[nH]2)cc1
active: [5] 1.05%
inactive: [1] 60.3% | [2] 37.3% | [3] 84.2% | [4] 67.6% | [6] 57.8% | [7] 32.2% | [8] 56.1% | [9] 59.6% | [10] 77% | [11] 41.4% | [12] 63% | [13] 80.7% | [14] 83.9% | [15] 48.6% | [16] 53.2% | [17] 82.9% | [18] 90.5% | [19] 104%
